For experiment [1], the target named is Insulin-degrading enzyme (Homo sapiens) (UniProt P14735). In words: cellular IDE Abeta-cleavage inhibition – fluorescence polarization, HEK cells, FAbetaB substrate, confirmation (AID 435028).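 Note: 0% = DMSO wells and 100% = 60 µM reference IDE inhibitor Ii1.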 To be noted: at 5.59 µM, stronger effect = higher value. In general terms: In fluorescence polarisation assays a small probe gives low polarisation when free and higher when bound to something large.

A short description of experiment [2]: HEK cell viability loss – luminescence, cytotoxicity control for IDE inhibitor project (AID 449730; in the data active = inhibition above about 22%;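 note: 0% = vehicle wells and 100% = reference cytotoxic drug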). Conditions: HEK293 cytotoxicity, ATP luminescence; at 5.59 µM; stronger effect = higher value.
For experiment [3], the target named is Oxytocin receptor (Homo sapiens) (UniProt P30559). Description: oxytocin receptor activation, retest of hits – fluorescence, CHO-OTR cells, triplicate, confirmation (AID 434963;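 active = mean activation above about 20% derived from the earlier single-dose screen, limit read from the data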;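 note: peak over minimum fluorescence ratio per well during a 100 second FLIPR read; 0% = DMSO alone and 100% = oxytocin high control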). To be noted: Fluo-8 calcium fluorescence, agonist, at 3 µM, stronger effect = higher value.
Experiment [4] addresses Vasopressin V1a receptor (Homo sapiens) (UniProt P37288). In words: activators of vasopressin V1R in CHO cells – cell-based, triplicate, fluorescence, counter-screen for OXTR agonist project (AID 434991;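 active = mean activation over triplicate exceeds the hit threshold set in the earlier primary screen, cut at about 20% in these data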;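 note: peak over basal fluorescence ratio within a 100 second read; 0% = DMSO alone and 100% = 3 nM vasopressin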). To be noted: Fluo-8 calcium fluorescence, at 3 µM, stronger effect = higher value. For orientation: A counterscreen serves to expose hits that act by an unwanted route or on another target.

Experiment [5] concerns the target Photoreceptor-specific nuclear receptor (Homo sapiens) (UniProt Q9Y5X4). In words: retest of NR2E3-NCOR disrupting agonists – cell-based, luminescence, CHO-S two-hybrid, confirmation (AID 624378;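 active = average inhibition above a cutoff equal to the mean inhibition of all tested compounds plus one SD, cut at about 70% in these data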;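 note: 0% = DMSO in NR2E3 cells and 100% = DMSO in cells lacking NR2E3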). To be noted: CHO-S mammalian two-hybrid NR2E3-NCOR, luciferase luminescence; at 3.98 µM; stronger effect = higher value.
The nature of experiment [6]: nonselective effects on VP16 transactivation – cell-based, luminescence, CHO-S, high throughput, counter-screen for NR2E3 agonist project, confirmation (AID 624379;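 active = mean inhibition above a cutoff equal to the average over all tested compounds plus one standard deviation, cut at about 70% in these data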;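 note: luciferase from a UAS reporter driven by GAL4-VP16 transactivation; 0% = DMSO with VP16-transfected cells and 100% = DMSO with cells lacking VP16; higher means less reporter light so more repression of VP16 activity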). Conditions: CHO-S GAL4-VP16 luciferase reporter, at 3.98 µM, stronger effect = higher value.
Experiment [7] is described as follows: reduced OD of V66 E. coli with T4 gene 2 phage – absorbance, RecBCD inhibitor project, confirmation (AID 651982;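 active = mean inhibition over triplicates exceeding the hit threshold derived in the original primary screen, cut at about 11% in these data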). Conditions: E. coli V66 + T4 2- phage, growth OD; at 11.9 µM; stronger effect = higher value.
A short description of experiment [8]: bacterial growth inhibition – absorbance, high throughput, counter-screen for RecBCD inhibitor project (AID 651983; in the data active = inhibition above about 20%;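 note: E. coli strain V66 grown with compound alone and no phage infection; 0% = bacteria with DMSO vehicle only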). To be noted: E. coli viability, absorbance (OD) growth; at 11.9 µM; stronger effect = higher value.
Experiment [9] can be described thus: reduced optical density, T4-challenged addAB+ bacteria – absorbance, E. coli V3065, T4 phage, counter-screen for RecBCD inhibitor project, confirmation (AID 651984;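 active = mean inhibition above the solvent-only control wells' mean plus 3 SD, cut at about 22% in these data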;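 note: higher means less bacterial growth from phage killing when AddAB is blocked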). To be noted: E. coli expressing H. pylori AddAB + T4 phage, OD growth; at 11.9 µM; stronger effect = higher value; gene 2 mutant T4, recBCD-deleted host.
For experiment [10], the target named is Nuclear receptor coactivator 1 (Homo sapiens) (UniProt Q15788). Description: NCOA1 GAL4-fusion reporter inhibition – cell-based, luminescence, quadruplicate, confirmation (AID 588820;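 active = mean inhibition above 46.68%, the untreated control wells mean plus 3 SD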;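 note: 0% = DMSO wells and 100% = gossypol 36 µM treated wells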). Conditions: HEK293 GAL4-SRC1 luciferase reporter, at 3.6 µM, stronger effect = higher value. A general note: A reporter such as luciferase makes a cellular process visible.
Experiment [11] can be described thus: repression of VP16-driven luciferase reporter – cell-based, luminescence, high throughput, counter-screen for SRC1 inhibitor project (AID 588824; in the data active = inhibition above about 25%). To be noted: cell-based VP16 transactivation luciferase luminescence; at 3.6 µM; stronger effect = higher value.
The subject of experiment [12] is transactivating tegument protein VP16 (Human herpesvirus 1). Description: compounds suppressing VP16-driven luciferase signal – cell-based, luminescence, single concentration, counter-screen for SRC2 inhibitor project (AID 652007; in the data active = inhibition above about 36%). To be noted: cell-based VP16 transactivation luciferase reporter, at 8.9 µM, stronger effect = higher value.
Experiment [13] deals with Nuclear receptor coactivator 2 (Homo sapiens) (UniProt Q15596). Description: inhibition of GAL4-SRC2 driven luciferase expression – cell-based, luminescence, HEK293, triplicate, confirmation (AID 652008;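 active = mean inhibition above 46.5%, the solvent-only control mean plus 3 SD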;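 note: 0% = DMSO-treated cells and 100% = Gossypol at 36 µM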). To be noted: HEK293 GAL4-SRC2 luciferase reporter, at 8.9 µM, stronger effect = higher value.
Experiment [14] has as its target (Lyso)-N-acylphosphatidylethanolamine lipase (Mus musculus) (UniProt Q8VD66). In words: mouse ABHD4 hydrolase blockers, triplicate – biochemical, fluorescence polarization, confirmation (AID 720658;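 active = mean inhibition across replicates above the hit cutoff set in the primary screen, cut at about 30% in these data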;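 note: 0% = wild-type ABHD4 with DMSO and 100% = catalytically dead S159A mutant with DMSO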). Conditions: purified mABHD4, FP-Rh probe fluorescence polarization; at 8.92 µM; stronger effect = higher value.

SMILES strings stand for the structures. Values without a mark were called inactive. This is one part of the list. Activity calls are given as the source filed them.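 Rule for the calls, unless noted: active = mean inhibition across triplicate wells above the cutoff set by the earlier primary insulin-degrading enzyme screen (cut at about 16% in these data); inactive = the rest.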

Sequence of Vasopressin V1a receptor (Homo sapiens) (P37288 whole entry, looked up): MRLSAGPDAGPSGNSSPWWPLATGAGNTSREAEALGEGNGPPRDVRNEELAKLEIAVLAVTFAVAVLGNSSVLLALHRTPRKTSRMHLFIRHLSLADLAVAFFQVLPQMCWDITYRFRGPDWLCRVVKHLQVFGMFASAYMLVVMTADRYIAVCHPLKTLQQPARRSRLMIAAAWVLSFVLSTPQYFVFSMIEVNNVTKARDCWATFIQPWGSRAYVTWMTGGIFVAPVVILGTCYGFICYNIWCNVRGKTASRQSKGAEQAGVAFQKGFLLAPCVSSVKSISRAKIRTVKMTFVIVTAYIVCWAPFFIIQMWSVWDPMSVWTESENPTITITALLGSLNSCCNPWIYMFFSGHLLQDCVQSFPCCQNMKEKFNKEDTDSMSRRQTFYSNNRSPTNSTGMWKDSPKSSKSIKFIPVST
Sequence of Oxytocin receptor (Homo sapiens) (P30559 whole entry, looked up): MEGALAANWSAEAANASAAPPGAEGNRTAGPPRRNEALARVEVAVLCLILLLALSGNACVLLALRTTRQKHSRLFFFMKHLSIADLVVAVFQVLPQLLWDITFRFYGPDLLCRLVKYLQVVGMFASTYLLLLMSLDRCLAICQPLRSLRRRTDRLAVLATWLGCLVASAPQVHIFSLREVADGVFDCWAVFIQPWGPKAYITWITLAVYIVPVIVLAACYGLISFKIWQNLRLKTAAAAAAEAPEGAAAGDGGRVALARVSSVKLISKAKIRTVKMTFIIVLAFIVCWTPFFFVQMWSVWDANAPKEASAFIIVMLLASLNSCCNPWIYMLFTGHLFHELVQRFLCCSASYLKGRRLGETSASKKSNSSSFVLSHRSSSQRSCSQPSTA
Sequence of Insulin-degrading enzyme (Homo sapiens) (P14735 whole entry, looked up): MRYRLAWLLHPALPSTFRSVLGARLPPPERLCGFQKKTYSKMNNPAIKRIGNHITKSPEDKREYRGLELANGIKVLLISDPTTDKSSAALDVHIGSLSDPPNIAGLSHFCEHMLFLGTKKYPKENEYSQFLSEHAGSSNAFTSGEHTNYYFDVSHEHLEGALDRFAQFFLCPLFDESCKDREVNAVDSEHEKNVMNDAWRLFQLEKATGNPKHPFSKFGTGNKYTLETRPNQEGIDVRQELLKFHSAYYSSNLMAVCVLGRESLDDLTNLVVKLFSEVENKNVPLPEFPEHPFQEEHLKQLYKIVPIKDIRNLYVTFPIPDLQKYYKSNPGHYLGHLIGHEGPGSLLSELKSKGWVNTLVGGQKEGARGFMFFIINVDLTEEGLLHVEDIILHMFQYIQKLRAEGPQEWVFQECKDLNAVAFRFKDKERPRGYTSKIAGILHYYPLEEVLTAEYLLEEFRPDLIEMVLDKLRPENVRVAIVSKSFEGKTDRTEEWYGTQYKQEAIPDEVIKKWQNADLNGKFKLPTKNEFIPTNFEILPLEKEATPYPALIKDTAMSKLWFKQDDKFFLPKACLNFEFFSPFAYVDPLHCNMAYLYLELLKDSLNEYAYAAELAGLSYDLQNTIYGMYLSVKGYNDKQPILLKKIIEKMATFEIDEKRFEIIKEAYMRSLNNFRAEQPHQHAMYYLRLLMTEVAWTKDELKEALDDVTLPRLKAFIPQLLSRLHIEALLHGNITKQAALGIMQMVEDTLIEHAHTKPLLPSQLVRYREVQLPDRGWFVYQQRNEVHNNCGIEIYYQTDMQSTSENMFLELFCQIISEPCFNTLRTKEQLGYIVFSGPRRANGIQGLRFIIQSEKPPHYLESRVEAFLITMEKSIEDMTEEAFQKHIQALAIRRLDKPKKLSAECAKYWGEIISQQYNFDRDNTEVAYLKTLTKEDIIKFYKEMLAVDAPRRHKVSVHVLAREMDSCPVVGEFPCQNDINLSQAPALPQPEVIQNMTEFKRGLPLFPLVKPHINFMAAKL
Sequence of Photoreceptor-specific nuclear receptor (Homo sapiens) (Q9Y5X4 whole entry, looked up): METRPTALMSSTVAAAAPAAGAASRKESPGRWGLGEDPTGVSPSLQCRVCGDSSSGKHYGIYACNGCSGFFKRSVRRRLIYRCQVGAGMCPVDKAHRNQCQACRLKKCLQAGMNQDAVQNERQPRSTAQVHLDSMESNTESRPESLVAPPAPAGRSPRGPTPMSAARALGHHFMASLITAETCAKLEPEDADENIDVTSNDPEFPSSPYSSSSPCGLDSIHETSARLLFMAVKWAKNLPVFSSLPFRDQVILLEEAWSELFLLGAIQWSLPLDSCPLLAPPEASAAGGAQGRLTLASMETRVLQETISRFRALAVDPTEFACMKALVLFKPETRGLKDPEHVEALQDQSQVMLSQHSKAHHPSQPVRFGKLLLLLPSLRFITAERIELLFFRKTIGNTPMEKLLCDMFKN
Sequence of Nuclear receptor coactivator 1 (Homo sapiens) (Q15788 whole entry, looked up, the tested form may be a part): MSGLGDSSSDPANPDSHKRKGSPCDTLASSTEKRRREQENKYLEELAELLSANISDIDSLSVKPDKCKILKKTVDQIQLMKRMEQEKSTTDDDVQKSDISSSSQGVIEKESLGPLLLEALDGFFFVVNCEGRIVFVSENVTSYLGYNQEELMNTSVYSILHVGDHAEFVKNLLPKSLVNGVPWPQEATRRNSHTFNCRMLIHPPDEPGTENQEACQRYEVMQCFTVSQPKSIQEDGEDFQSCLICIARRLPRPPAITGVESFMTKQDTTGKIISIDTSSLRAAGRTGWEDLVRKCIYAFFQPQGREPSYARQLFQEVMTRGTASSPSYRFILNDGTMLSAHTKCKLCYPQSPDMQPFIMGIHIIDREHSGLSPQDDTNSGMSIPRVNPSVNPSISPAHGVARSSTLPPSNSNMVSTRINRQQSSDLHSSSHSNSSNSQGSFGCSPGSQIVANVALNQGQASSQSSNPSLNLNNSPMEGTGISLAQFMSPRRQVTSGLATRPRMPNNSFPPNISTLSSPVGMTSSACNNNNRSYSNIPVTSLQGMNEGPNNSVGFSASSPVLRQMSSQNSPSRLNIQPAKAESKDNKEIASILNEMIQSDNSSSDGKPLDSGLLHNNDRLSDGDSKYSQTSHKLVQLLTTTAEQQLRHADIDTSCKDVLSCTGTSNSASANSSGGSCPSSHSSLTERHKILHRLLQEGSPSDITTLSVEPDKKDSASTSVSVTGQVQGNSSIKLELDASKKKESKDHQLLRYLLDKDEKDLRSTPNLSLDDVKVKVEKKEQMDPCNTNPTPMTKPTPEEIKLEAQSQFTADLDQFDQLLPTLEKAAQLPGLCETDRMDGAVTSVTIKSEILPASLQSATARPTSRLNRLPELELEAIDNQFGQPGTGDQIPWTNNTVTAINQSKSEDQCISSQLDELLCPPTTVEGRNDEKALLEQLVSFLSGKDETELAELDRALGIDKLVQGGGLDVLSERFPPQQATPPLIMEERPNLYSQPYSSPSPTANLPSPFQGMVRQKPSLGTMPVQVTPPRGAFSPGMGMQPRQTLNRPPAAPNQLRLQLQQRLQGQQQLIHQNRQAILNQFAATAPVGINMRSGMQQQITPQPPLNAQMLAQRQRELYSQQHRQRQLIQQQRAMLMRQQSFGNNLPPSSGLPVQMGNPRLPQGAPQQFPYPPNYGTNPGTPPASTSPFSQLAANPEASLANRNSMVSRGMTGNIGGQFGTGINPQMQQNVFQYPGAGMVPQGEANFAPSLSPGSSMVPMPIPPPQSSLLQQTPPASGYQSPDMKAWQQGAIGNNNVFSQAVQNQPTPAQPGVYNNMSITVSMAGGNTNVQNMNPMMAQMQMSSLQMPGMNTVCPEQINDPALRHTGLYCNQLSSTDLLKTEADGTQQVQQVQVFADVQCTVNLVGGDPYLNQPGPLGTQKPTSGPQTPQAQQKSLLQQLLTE
Sequence of (Lyso)-N-acylphosphatidylethanolamine lipase (Mus musculus) (Q8VD66 whole entry, looked up): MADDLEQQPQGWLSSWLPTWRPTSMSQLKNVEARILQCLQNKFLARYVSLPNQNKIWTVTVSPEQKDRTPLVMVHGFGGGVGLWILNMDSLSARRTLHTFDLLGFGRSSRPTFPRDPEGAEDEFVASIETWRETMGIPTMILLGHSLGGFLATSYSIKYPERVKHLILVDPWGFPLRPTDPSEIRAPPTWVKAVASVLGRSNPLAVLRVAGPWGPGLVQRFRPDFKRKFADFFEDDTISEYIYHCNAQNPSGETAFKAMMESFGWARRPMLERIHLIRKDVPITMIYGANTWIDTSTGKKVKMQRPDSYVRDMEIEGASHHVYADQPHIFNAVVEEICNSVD

The term inhibition denotes the relative decrease from the control value, in per cent. With `C=CCC1=C/C(=C\c2c(N)n3nc(CC(=O)N4CCOCC4)sc3nc2=O)C=C(OC)C1=O`, the inhibition in [1] is 25.9% (active); in [2] it was 12.5%.

In the case of `COc1cc(/C=C(\C#N)c2nc3ccccc3[nH]2)ccc1O`, the inhibition in experiment [1] is 134% (active); in [2] it was 21.9%.

As to `Cc1c(C(=O)Nc2cccc(-c3nnc4n3CCCCC4)c2)oc2ccccc12`, the figures for the inhibition in experiment [1] and in experiment [2] were 5.89% and 21.4%, respectively.

On to `CC(C(=O)c1ccc(-c2ccccc2)cc1)[n+]1cccc(Br)c1` (stereo unspecified), for which the inhibition is 16.4% (active) in [1] and 14.3% in experiment [2].

Take `Cc1nn(C)cc1C(=O)c1ccccc1`: the inhibition in experiment [1] was 3.52%; in experiment [2], 5.03%.

In the case of `CN(C)S(=O)(=O)c1ccc(Oc2ccc(S(=O)(=O)N(C)C)cc2)cc1`, the activation was 11.7% in experiment [3] and 11.1% in experiment [4]. Further, the inhibition in experiment [5] was 71.8% (active); in experiment [6], 31.9%.

For `CCCC(=O)Nc1c(O)c2ccccc2[nH]c1=O`, the inhibition in [1] was 2.78%; in experiment [2], 9.27%.

Consider `Cc1cccc(-n2c(Cc3cc(=O)[nH]c(=O)[nH]3)nnc2SCC(=O)Nc2cccc(C(F)(F)F)c2)c1`, for which the inhibition is 6.02% in experiment [1] and 3.28% in experiment [2].

For the molecule `O=C(CCc1ccc(S(=O)(=O)N2CCOCC2)cc1)Nc1ccc2ccccc2c1`, the inhibition in experiment [1] is 8.6%; in experiment [2] it was 13.4%.

For `O=C(Nc1ccc(Sc2ccc(Br)cc2)cc1)c1ccco1`, the inhibition in experiment [1] was 14.3%; in experiment [2], 20.9%.

Consider `O=C(N/N=C/c1ccc(OC(=O)c2ccccc2Cl)cc1)c1ccc(O)cc1`, for which the inhibition in [1] was 4.51%; in [2], 6.4%.

In the case of `CN1/C(=c2/s/c(=C3/C(=O)N(c4ccccc4)NC3=Nc3ccccc3)n(C)c2=O)C(C)(C)c2ccccc21`, the results for the inhibition in experiment [1] and in experiment [2] were 8.19% and 11.6%, respectively.

For `CCOC(=O)CC1C(=O)NCCN1c1nc2c(C)cccn2c(=O)c1/C=C1\SC(=S)N(C(C)CC)C1=O` (stereo unspecified), the inhibition was 27.1% (active) in [1] and 41.5% (active) in experiment [2].

Regarding `CCCCc1cc(=O)oc2c(C)c(OCC(=O)N3CCC(C(N)=O)CC3)ccc12`, the inhibition in experiment [1] is 8.74%; in [2], 11.7%.

Consider `CC1(C)Cc2cccc(OCC(=O)N3CCN(c4ccc([N+](=O)[O-])cc4)CC3)c2O1`, for which the inhibition was 4.72% in experiment [1] and 19.7% in experiment [2].

Consider `Cn1c2ccccc2c2cc(/C=C(\NC(=O)c3ccccc3)C(=O)NCC(=O)O)ccc21`, for which the inhibition is 17.3% (active) in [1] and 5.76% in experiment [2].

`CCOc1cc2c(Cl)ncnc2c(OCC)c1OCC`: the inhibition in experiment [1] was 4.73%; in experiment [2], 6.67%.

Turning to `Cc1cccc(N2CCN(C(=O)c3cccc(N4C(=O)C5C6C=CC(C6)C5C4=O)c3)CC2)c1C` (stereo unspecified), the inhibition in experiment [1] is 31.1% (active); in experiment [2] it was 17.6%.

For `COc1ccc(NS(=O)(=O)c2ccc(Oc3c(C#N)cccc3C#N)cc2)cc1`, the activation in experiment [3] was 17.5%; in experiment [4], 13.7%. For the same molecule, the inhibition in [5] is 94.9% (active); in experiment [6], 88% (active).

Take `N#C/C(=C\c1ccc(N2CCOCC2)o1)C(=O)N1CCOCC1`: the results for the inhibition in experiment [1] and in experiment [2] were 14.7% and 8.42%, respectively.

Regarding `NC(=O)c1c(Nc2nc3c(F)cccc3s2)sc2c1CCCC2`, the results for the inhibition in [1] and in [2] were 12.7% and 5.16%, respectively.

For the molecule `CN(C)c1ccc(/C=C2\NC(=S)N(Cc3ccccc3)C2=O)cc1`, the inhibition in experiment [1] is 135% (active); in experiment [2], 24.2% (active).

With `O=C(Nc1ccc(Cl)c(Cl)c1)N1CC=C(c2ccccc2)CC1`, the inhibition was 4.7% in experiment [1] and 8.42% in experiment [2].

On to `Oc1ccc(-c2onc3ccc(Cl)cc23)cc1`, for which the inhibition in experiment [1] was 101% (active); in experiment [2], 12.7%.

In the case of `CC(=O)c1cc(NC(=O)c2ccccc2)c(=O)oc1/C=C/N(C)C`, the inhibition is 31% (active) in experiment [1] and 5.05% in experiment [2].

As for `CCOc1ccc(Cn2nnc(C(=O)Nc3ccc(OC)cc3OC)c2N)cc1`, the results for the activation in [3] and in experiment [4] were 16.4% and 14.5%, respectively. In addition, the inhibition in experiment [7] was -0.29%; in experiment [8], -0.35%; in experiment [9] it was -1.47%.

In the case of `CCN1/C(=C/c2ccc3ccc(C)cc3[n+]2CC)Sc2ccccc21`, the inhibition in [1] was 55.5% (active); in experiment [2] it was 107% (active).

With `CS(=O)(=O)N(Cc1ccccc1)c1ccc(C(=O)NN=C2CCCCCC2)cc1`, the inhibition in experiment [1] was 3.28%; in experiment [2] it was 6.18%.

With `Cc1cc(S(=O)(=O)c2cc3ccc(O)c(C)c3oc2=O)ccc1F`, the activation in experiment [3] was 16%; in experiment [4], 13.1%. Besides, the values for the inhibition in experiment [10] and in experiment [11] were -24% and -0.08%, respectively.

`O=C(Oc1c(-c2ccco2)oc2ccccc2c1=O)c1cccnc1`: the inhibition was 93% (active) in experiment [1] and 8.69% in experiment [2].

With `COc1ccc(N2CCN(C(=O)/C(C#N)=C/c3ccccc3)CC2)cc1`, the values for the inhibition in experiment [1] and in [2] were 8.71% and 5.82%, respectively.

Regarding `CCc1ccc(-c2nn(-c3ccccc3)cc2CSC(=N)N)cc1`, the values for the activation in experiment [3] and in experiment [4] were 11% and 7.29%, respectively. The inhibition in experiment [12] is -13.8%; in experiment [13], -7.64%; in [14], 43.6% (active).
